Data as given in PubChem BioAssay (Tox21).
Inconclusive results are not listed. The source made the active and inactive calls. The call rests on the fitted dose curve; in most records, active means well fitted inhibition curve with a large enough effect in the repeat runs; inconclusive means weak or mixed curves; inactive means no such curve, though single readings can be large or run the other way.

Biological target: Cytochrome P450 2C19 (Homo sapiens) (UniProt P33261)
Assay: Cytochrome P450 Family 2 Subfamily C Member 19 (CYP2C19) small molecule antagonists: luciferase reporter qHTS assay (AID 1671197); further: nearly all actives have a fitted effect of over 65% in size
Conditions: P450-Glo CYP2C19 enzyme, luciferin luminescence, 1 h; series mostly up to 115 µM; activity change, negative = inhibition: at the top concentration
Source text: National Center for Advancing Translational Sciences [NCATS]
U.S. Environmental Protection Agency [EPA]
National Institutes of Environmental Health Sciences [NIEHS]
National Toxicology Program [NTP]
U.S. Food and Drug Administration [FDA]
Cytochrome P450 (CYP) enzymes are membrane-bound hemeproteins that play a key role in metabolism of drugs and xenobiotics. Evaluation of the effect of chemicals on CYP isozymes is useful to minimize the adverse drug reactions and toxicities in drug development process. Tox21 chemicals were tested for their effect on CYP enzyme activities by using P450-Glo (TM) screening systems (Promega Corporation, Madison, WI). These systems provide a luminescent method containing proluciferin substrates and are converted to luciferin products by CYP isozymes. The luciferin products formed are detected with a luciferin detection reagent, and the amount of light produced is proportional to CYP activity. P450-Glo (TM) CYP2C19 screening system (Catalog. No. V9880) was used to detect the compounds that interfere in CYP2C19 activity. The positive control compound used for CYP2C19 assay is ketoconazole (Sigma-Aldrich, St. Louis, MO).
Tox21 Assay Protocol Summary:
Two ul of enzyme-substrate mix was dispensed into medium binding white/solid 1536-well plates (Greiner Bio-One North America Inc., Monroe, NC) using a BioRaptr Flying Reagent Dispenser (FRD, Beckman Coulter, Brea, CA). Compounds dissolved in DMSO and positive control (ketoconazole) were transferred to the assay plates at 23 nl using a Pintool station (Wako, San Diego, CA). The assay plates were incubated at room temperature for 10 min. Then 2 ul of NADPH regeneration solution was added to each well of the assay plates using an FRD and incubated at 37C for 1 h. The reaction was stopped by adding 4 ul of detection reagent using an FRD and after 20 min incubation at room temperature the luminescence signal was measured using a ViewLux plate reader (Perkin Elmer, Shelton, CT). Data were expressed as relative luminescence units.
On the % scale 0 is the no-effect control and ±100 the full control effect; potency means the concentration at half of the fitted maximal effect.

Sequence of Cytochrome P450 2C19 (Homo sapiens) (P33261 whole entry, looked up): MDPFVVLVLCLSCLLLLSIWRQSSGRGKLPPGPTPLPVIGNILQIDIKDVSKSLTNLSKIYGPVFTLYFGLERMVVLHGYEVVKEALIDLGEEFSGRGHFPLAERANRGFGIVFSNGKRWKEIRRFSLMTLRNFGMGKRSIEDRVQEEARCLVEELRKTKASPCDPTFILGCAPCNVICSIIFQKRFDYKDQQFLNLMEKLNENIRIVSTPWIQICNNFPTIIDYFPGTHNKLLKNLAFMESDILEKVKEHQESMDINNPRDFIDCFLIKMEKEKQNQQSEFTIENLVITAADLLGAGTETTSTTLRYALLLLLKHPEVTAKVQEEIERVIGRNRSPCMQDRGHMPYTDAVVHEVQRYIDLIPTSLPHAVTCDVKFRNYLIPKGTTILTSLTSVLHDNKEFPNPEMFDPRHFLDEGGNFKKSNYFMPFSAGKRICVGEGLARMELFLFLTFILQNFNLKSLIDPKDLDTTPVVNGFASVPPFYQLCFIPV

| SMILES | Potency | activity change, negative = inhibition |
| --- | --- | --- |
| O=[N+]([O-])c1cccc2c([N+](=O)[O-])cccc12 | 22.6 µM (active) | – |
| O=CNC(N1CCN(C(NC=O)C(Cl)(Cl)Cl)CC1)C(Cl)(Cl)Cl (stereo not given) | 7.96 µM (active) | – |
| O=C(O)c1ccc2[nH]cc(CCCCN3CC=C(c4ccccc4)CC3)c2c1 | – | -3.41% [at 52.9 µM] (inactive) |
| BrCCCCCCBr | 25.2 µM (active) | – |
| CC(=O)CCc1ccc2c(c1)OCO2 | 35.6 µM (active) | – |
| CN(N=O)C(N)=O | – | 2.62% (inactive) |
| Clc1cccc(N2CCNCC2)c1 | – | -16.6% [at 52.9 µM] (inactive) |
| N#Cc1c(Cl)cccc1Cl | – | -18.9% (inactive) |
| Cc1nnc2n1-c1sc(CCC(=O)N3CCOCC3)cc1C(c1ccccc1Cl)=NC2 | – | 31.7% [at 52.9 µM] (inactive) |
| CC1(C)COP(Oc2ccccc2)OC1 | – | -7.5% (inactive) |
| CCCSC(=O)Cl | – | -10.3% (inactive) |
| C[C@]1(O)CC[C@H]2[C@@H]3CCC4=CC(=O)CC[C@]4(C)[C@@]3(F)[C@@H](O)C[C@@]21C | 71.4 µM (active) | – |
| COC(=O)C1=CCCN(C)C1 | – | 18.2% [at 52.9 µM] (inactive) |
| CC(N)=S | 71 µM (active) | – |
| COCC(=O)N(c1c(C)cccc1C)N1CCOC1=O | 79.6 µM (active) | – |
| OC(c1ccccc1)(c1ccccc1)C1CCNCC1 | 4.36 µM (active) | – |
| COC(=O)C(C)Oc1ccc(Oc2ccc(Cl)cc2Cl)cc1 (stereo not given) | 5.64 µM (active) | – |
| c1cc2c(c(N3CCNCC3)c1)OCCO2 | – | 50.4% [at 52.9 µM] (inactive) |
| CCNc1nc(NC(C)C)nc(OC)n1 | 25.2 µM (active) | – |
| CCOP(=S)(OCC)SCSP(=S)(OCC)OCC | 0.399 µM (active) | – |

| SMILES | Potency | activity change, negative = inhibition |
| --- | --- | --- |
| Nc1ccccc1Cl | – | -1.89% (inactive) |
| O=[N+]([O-])c1ccc2c3c(cccc13)CC2 | 35.6 µM (active) | – |
| [As]#[In] | – | 1.16% (inactive) |
| C=CCC1=C(C)[C@@H](OC(=O)[C@@H]2[C@@H](C=C(C)C)C2(C)C)CC1=O | 6.33 µM (active) | – |
| Cc1cnc[nH]1 | – | -4.46% (inactive) |
| CC1CCC(=O)O1 (stereo not given) | – | 3.03% (inactive) |
| N#CCCC#N | – | 5.5% (inactive) |
| CN1CCC(O)(c2ccc(F)cc2)C(C(=O)c2ccc(F)cc2)C1 (stereo not given) | – | -8.75% [at 52.9 µM] (inactive) |
| Oc1c(Cl)cccc1Cl | – | 13.5% (inactive) |
| c1coc(-c2nc3ccccc3[nH]2)c1 | 28.3 µM (active) | – |
| OCCBr | – | -1.07% (inactive) |
| CC1(C(=O)Nc2ccc(O)c(Cl)c2Cl)CCCCC1 | 11.2 µM (active) | – |
| CCCSC(=O)N(CCC)CCC | – | -2.28% (inactive) |
| CCC1(c2ccccc2)C(=O)NC(=O)NC1=O | – | 7.09% (inactive) |
| CNCC(=O)c1ccc(O)c(O)c1 | – | 14.9% [at 52.9 µM] (inactive) |
| N#CCNCC#N | – | -13.2% (inactive) |
| CC(COc1ccc(Oc2ccccc2)cc1)Oc1ccccn1 (stereo not given) | 10 µM (active) | – |
| C[C@@H]1CN(C2CCC(C#N)(c3ccc(F)cc3)CC2)CC[C@]1(C(=O)O)c1ccccc1 (stereo not given in full) | – | 25.5% [at 52.9 µM] (inactive) |
| CCCCOC(=O)c1ccccc1N | 28.4 µM (active) | – |
| CC(=O)C(Cl)Cl | – | 5.76% (inactive) |
